Broadly, the inhibition is the relative decrease from the control value, in per cent.

About 2,000 (0.91%) of roughly 220,000 compounds were called active. Roughly 2% stayed inconclusive and do not appear here. Only a sample is shown. Measured potencies and affinities stand elsewhere. A number with no mark means an inactive call. Rule as the data show it: inconclusive = inhibition above about 80% without an active follow-up result; inactive = below that; test concentration not stated here.

The nature of the experiment: M. tuberculosis H37Rv growth inhibitors, H37Rv strain (AID 1626).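 Also: bacteria incubated seven days before Alamar blue readout; 0% = bacteria only wells and 100% = bacteria with antibiotic wells.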 The note with it: active compounds read high, concentration not given here.
Turning to `O=C(N/N=C/c1ccccc1C(F)(F)F)c1ccc(O)cc1`, the inhibition was -4.67%. As for `CCOc1ccc(/C=C/C2=NNC(=O)CC2)cc1`, the figure is -3.64%; as for `CCCCn1c(N2CCC(Cc3ccccc3)CC2)nc2c1c(=O)[nH]c(=O)n2C`, 46.5%; as for `CCCn1c(N2CCC(Cc3ccccc3)CC2)nc2c1c(=O)[nH]c(=O)n2C`, 12.4%. As for `Oc1c(Br)cc(Cl)cc1C=Nc1ccc(N2CCOCC2)cc1`, the figure is 7.51%; as for `O=S(=O)(CCn1cccc1)CCn1cccc1`, 8.4%; as for `COc1cc(/C=N/NC(=O)c2c(-c3ccccc3)noc2C)cc(OC)c1OC`, -3.6%. To `COc1ccc(CNC(=O)COC(=O)CCc2nc3ccccc3c(=O)[nH]2)cc1` belongs 5.36%; to `FC(F)(F)c1ccc(C2[C@H]3CN(CC4CCCCC4)[C@H](c4ccccc4)C34CC2(c2cccnc2)C4)cc1` (some centres undefined), 19.8%. With `c1ccc(C2[C@H]3CN(CC4CCCCC4)[C@H](c4ccccc4)C34CC2(c2ccccc2)C4)cc1` (some centres undefined), the inhibition is 6.4%. To `FC(F)(F)c1ccc(CN2C[C@@H]3C(c4ccc(C(F)(F)F)cc4)C4(c5cccnc5)CC3(C4)[C@H]2c2ccccc2)cc1` (some centres undefined) belongs 9.04%; to `CN1C[C@@H]2C(c3ccc(C(F)(F)F)cc3)C3(c4ccccc4)CC2(C3)[C@H]1c1ccccc1` (some centres undefined), 2.02%; to `FC(F)(F)c1ccc(CN2C[C@@H]3C(c4ccc(Cl)nc4)C4(c5ccccc5)CC3(C4)[C@H]2c2ccccc2)cc1` (some centres undefined), 7.77%. Turning to `CN1C[C@@H]2C(c3ccccc3)C3(c4cccnc4)CC2(C3)[C@H]1c1ccccc1` (some centres undefined), the inhibition was 1.01%.

As to `CCOC(=O)Cn1nc(C)n(-c2ccc(C(C)C)cc2)c1=O`, the inhibition was 1.38%. Regarding `CCCc1nc2c(sc3nc4c(cc32)COC(C)(C)C4)c(=O)n1CCN(C)C`, the inhibition was -6.58%. As for `Cc1ccccc1Nc1c(-c2ccc(N3CCOCC3)cc2)nc2cnccn12`, the inhibition is -3.6%.

As to `CC(C)C[C@H](CO)Nc1nc(Nc2cccc(Cl)c2)c2ncn(C(C)C)c2n1`, the inhibition was 28.8%. Regarding `CC[C@H](CO)Nc1nc(Nc2cccc(Cl)c2)c2ncn(C(C)C)c2n1`, the inhibition was 15.3%. On to `CCN(CC)S(=O)(=O)c1cccc(C(=O)N[C@H](C(=O)NCc2ccc(Cl)cc2)C(C)C)c1`, for which the inhibition is 6.08%. To `COc1cc(C(=O)NCC(C)C)c([N+](=O)[O-])cc1OC` belongs 3.27%; to `CCCOc1ccc(Br)cc1CSC(=N)N`, -1.31%; to `CCCCOc1ccc(Br)cc1CSC(=N)N`, 2.99%. As for `N#CCCN(CCC#N)S(=O)(=O)c1ccc(C(=O)Nc2nnc(C3=COCCO3)o2)cc1`, the figure is -6.19%; as for `CC(=O)Nc1nnc(C2=COCCO2)o1`, 0.04%; as for `CCCC(=O)Nc1nnc(-c2ccc3c(c2)OCCO3)o1`, 57.4%.

With `O=C(NCc1ccccc1)c1ccc2c(c1)OCCO2`, the inhibition is -7.22%. As for `O=C(Nc1nnc(C2=COCCO2)o1)c1ccc(S(=O)(=O)N2CCOCC2)cc1`, the figure is 7.6%; as for `O=C(Nc1nnc(C2=COCCO2)o1)c1ccc(S(=O)(=O)N2CCCC2)cc1`, -3.71%; as for `O=C(Nc1nnc(C2=COCCO2)o1)c1ccc(S(=O)(=O)N2CCCCC2)cc1`, 78.6%.

For the molecule `CCCCC(=O)Nc1nnc(C2=COCCO2)o1`, the inhibition is 2.42%. As for `Cc1ccc(/C=N/NC(=O)c2cccnc2)s1`, the figure is -7.82%; as for `O=C(Nc1ccc(F)cc1)c1ccc(S(=O)(=O)N2CCOCC2)o1`, -14.1%; as for `COC(C[C@@H](O)C[C@@H](O)COCc1ccccc1)OC`, -11.1%.

Consider `Cn1c(SCC(=O)N2CCCc3ccccc32)nc2cccnc21`, for which the inhibition is 4.22%.

Regarding `O=C(Nc1nnc(-c2cccnc2)s1)c1cccs1`, the inhibition was -11.7%. With `CC(C)(Oc1ccc(Cl)cc1)C(=O)OCn1nnc2ccccc2c1=O`, the inhibition was 62.5%. As for `CC(=O)c1c(C(C)=O)c(C)n(-c2cccc([N+](=O)[O-])c2)c1C`, the figure is -7.09%; as for `COc1ccc(-n2c(C)cc(C(=O)CCl)c2C)cc1`, -6.35%; as for `Cc1cc(C)c(S(=O)(=O)N(C)CC(=O)NCc2ccccn2)c(C)c1`, -8.63%. To `CCn1ccnc1CN(C)Cc1cn(C)nc1-c1ccccc1F` belongs -1.63%. As for `COc1cccc(/C=N/n2c(SC)nnc2-c2ccccc2)c1OC`, the figure is -6.45%; as for `Cc1ccc(CN(C(=O)Cc2cccs2)C(C(=O)NC2CCCC2)c2ccncc2)cc1` (centres undefined), 7.49%; as for `O=C(Nc1ccc(S(=O)(=O)Nc2ccc(Cl)cc2)cc1)C1CCCO1` (centres undefined), 5.71%. Regarding `CC(=O)c1ccc(NC(=O)c2ccc(CNc3c(N4CCCC4)c(=O)c3=O)cc2)cc1`, the inhibition was 2.39%. With `O=C(NCc1ccc(Cl)cc1)c1ccc(CNc2c(N3CCOCC3)c(=O)c2=O)cc1`, the inhibition is 87.6%. To `Cc1cc(C)cc(NC(=O)c2ccc(CNc3c(N4CCOCC4)c(=O)c3=O)cc2)c1` belongs 12.3%. Regarding `O=C(NCc1ccc(Cl)cc1)c1ccc(CNc2c(N3CCCC3)c(=O)c2=O)cc1`, the inhibition was 4.26%.

With `COc1cc2c(cc1NC(=O)CSc1nnc(Cc3cccs3)n1Cc1ccco1)oc1ccccc12`, the inhibition is 7.99%. As for `CC(C)c1ccc(NC(=O)Cn2cccc2C2=NC(c3ccccc3)CO2)cc1` (centres undefined), the figure is -2.83%; as for `COc1ccc(C(CCN)Cc2ccccc2)cc1` (centres undefined), 1.28%. As for `O=S1(=O)CCN(OCc2ccc(F)cc2Cl)CC1`, the figure is -5.47%; as for `CCOc1cc(C)nc(Oc2ccc(=O)[nH]n2)n1`, -1.8%; as for `Cc1ccc(-c2csc(=Nc3cccnc3)n2CCCN2CCCC2=O)cc1C`, 8.37%. As for `Cc1ccc(C)c2c1[nH]c1ccccc12`, the figure is -8.26%; as for `c1ccc2c(c1)[nH]c1cnccc12`, -1.77%; as for `CC(C)CCNC1=CC(=O)CC(c2ccccc2)C1` (centres undefined), -3.24%. Take `CNCCOc1ccccc1OC(C)C`: the inhibition is 4.14%. To `O=C(O)c1ccc(C(=O)O)c(C(=O)c2ccccc2)c1` belongs 4.19%; to `Cc1nn(Cc2ccc(F)cc2Cl)c(C)c1[N+](=O)[O-]`, 5.81%; to `N#Cc1c(N)n(CCc2ccc(F)cc2)c2nc3ccccc3nc12`, 7.97%. To `Cc1nc2ccccc2n1CCc1ccccc1` belongs -7.4%; to `CCOc1ccc(-n2c(N)c(-c3nc4ccccc4n3C)c3nc4ccccc4nc32)cc1`, 70.5%. As for `Cn1c(-c2sc(=S)n(-c3ccccc3)c2N)nc2ccccc21`, the figure is -12.8%; as for `CCN(CC)C(=O)C1=C(C)NC(=O)NC1c1ccccc1F` (centres undefined), -2.9%; as for `COc1ccc(NC(=O)C(C)N2c3cccc4cccc(c34)S2(=O)=O)cc1OC` (centres undefined), -6.4%. `CCC(=O)NC(=S)Nc1cccc(NC(=O)c2ccccc2Cl)c1`: the inhibition was 8.67%. To `N#C/C(=C\c1ccc(C(=O)O)cc1)S(=O)(=O)c1cc(Br)ccc1Br` belongs 17%; to `CCn1c(SCC(=O)O)nnc1-c1cccnc1`, -5.44%; to `CC1CN(c2ncnc3c2c(-c2ccccc2)cn3-c2ccc(F)cc2)CC(C)O1` (centres undefined), 8.16%. As for `CCOC(=O)c1sc2nc(N3CCOCC3)c3c(c2c1N)CC(C)(C)N(C)C3`, the inhibition is -3.62%. To `CN1Cc2c(N3CCOCC3)nc3sc(C(=O)c4ccccc4)c(N)c3c2CC1(C)C` belongs 8.23%. With `Cc1ccccc1OCCNc1cc(N2CCN(CCO)CC2)ccc1[N+](=O)[O-]`, the inhibition was 27.5%. As for `O=C(NCc1ccccc1)c1nc2c(nnn2Cc2cccc(Cl)c2)c(=O)[nH]1`, the figure is -4.36%; as for `COC(=O)C1CCN(C(=O)c2sc3nc(-c4ccc(F)cc4)cn3c2C)CC1`, 6.16%; as for `CCC(=Nc1ccccc1OC)C1=C(O)CC(c2ccccc2)CC1=O` (centres undefined), 6.17%. As for `CCCC(=Nc1ccccc1OC)C1=C(O)CC(c2ccccc2)CC1=O` (centres undefined), the figure is 2.17%.

Regarding `CN(CC(=O)Nc1ccc(S(=O)(=O)N2CCCC2)cc1)CC(=O)Nc1cccc(F)c1`, the inhibition is 2.32%. As for `O=C1CC(c2cccs2)Cc2nc(NCC3CCCO3)ncc21` (centres undefined), the figure is -8.23%; as for `Cc1nc2ccccc2c(=O)n1NC(=O)/C=C/c1ccccc1Cl`, -8.45%; as for `Cn1c(COc2ccccc2)nnc1SCC(=O)NNC(=O)C1CCCCC1`, -10.3%. As for `CCn1c(COc2cccc3ccccc23)nnc1SCC(N)=O`, the figure is -13.4%; as for `O=C(O)CSc1nnc(COc2cccc3ccccc23)n1Cc1ccccc1`, -1.72%; as for `COc1cccc(OCc2nnc(SCC(=O)OC3CCCCC3)n2C)c1`, 6.41%. As for `COc1cccc(C(c2nnnn2CS(=O)(=O)c2ccc(C)cc2)N2CCN(C)CC2)c1OC` (centres undefined), the figure is -6.9%; as for `CN1CCN(CC#CC(C)(O)C2CC3C=CC2C3)CC1` (centres undefined), 8.02%; as for `CCN(c1ccccc1)S(=O)(=O)c1ccc(Cl)c(C(=O)OCC(=O)NC(=O)C(C)C)c1`, -9.03%.

As to `Cc1ccc(OC(=O)c2ccc3snnc3c2)cc1`, the inhibition is 68.6%. As for `CC(C)(C)c1ccc(OC(=O)c2ccc3nsnc3c2)cc1`, the figure is 29.5%; as for `COc1ccc2[nH]c(=O)c(CN(C(=O)c3cccnc3)c3ccccc3C)cc2c1`, -2.62%; as for `O=C(Nc1ccc(NC(=O)c2ccccn2)cc1)C(=O)Nc1ccc2c(c1)OCCO2`, 1.18%. Turning to `CCSc1nc2c(c(-c3ccc(C)o3)c1C#N)CCCC2`, the inhibition was 2.67%.

As for `COc1ccc(-c2c(C#N)c(SCC(N)=O)nc3c2CCCC3)cc1`, the inhibition was 2.47%. As for `COc1cccc(NC(=O)CSc2nc3c(c(-c4ccco4)c2C#N)CCCC3)c1`, the figure is -2.62%; as for `N#Cc1c(SCC(=O)O)nc(-c2ccccc2)c2c1CCCC2`, -9.5%. As for `Cc1ccc(-c2c(C#N)c(N)nc3c2CCCC3)o1`, the figure is -11.1%; as for `COC(=O)CSc1nc(-c2ccc(C)cc2)c2c(c1C#N)CCCC2`, 72.2%. To `Cc1ccccc1NC(=O)CSc1nc2c(c(-c3ccco3)c1C#N)CCCC2` belongs -3.31%; to `COC(=O)CSc1nc2c(c(-c3ccc(O)cc3)c1C#N)CCCC2`, -6.65%.

(Values after PubChem BioAssay AID1626 (SRMLSC, 2009).)
